# Assay results from PubChem BioAssay AID2284351 (EPA ToxCast).
# Activity calls are given as the source filed them. Rule for the calls: active = hit-call score of the fitted dose curve at least 0.9, where 1 is the maximum; inactive = score below 0.9.
# Target: Peroxisome proliferator-activated receptor gamma (Homo sapiens) (UniProt P37231)
# Experiment: ATG_hPPARg_EcoTox2: Attagene TRANS-FACTORIAL EcoTox-2 HepG2 Assay for human Peroxisome Proliferator-activated Receptor gamma (PPARg)
# Description: ATG_EcoTox2 is a cell-based, multiplexed assay created by modifying the existing Attagene TRANS-FACTORIAL system to include a panel of nuclear receptors from some or all the following species: human (Homo sapiens), african clawed frog (Xenopus laevis), rainbow trout (Oncorhynchus mykiss), japanese medaka (Oryzias latipes), and zebrafish (Danio rerio). The ECOTOX2-FACTORIAL format uses HepG2, a human liver cell line, with measurements taken at 24 hours after chemical dosing in a 24-well plate. ATG_hPPARg_EcoTox2 is one of 29 assay components calculated in the ATG_EcoTox2 assay. It is designed to make measurements of mRNA induction, a form of inducible reporter, as detected with fluorescence intensity signals by Reverse transcription polymerase chain reaction (RT-PCR) and Capillary electrophoresis technology.The assay endpoint ATG_hPPARg_EcoTox2 was analyzed in the positive analysis fitting direction relative to DMSO as the negative control and baseline of activity. Using a type of inducible reporter, measures of mRNA for gain-of-signal activity can be used to understand the reporter gene at the transcription factor-level as they relate to the gene PPARg. Furthermore, this assay endpoint can be referred to as a primary readout, because this assay has produced multiple assay endpoints where this one serves a reporter gene function. To generalize the intended target to other relatable targets, this assay endpoint is annotated to the nuclear receptor intended target family, where the subfamily is non-steroidal.
# Human liver HepG2 cells are transiently transfected with multiple reporter transcription units (MRTUs) in 6-well plates using FuGene 6 reagent (Roche; 3 ml FuGene/1 mg DNA). The MRTU constructs are regulated by a cis-regulating element (promoter). Each RTU expresses a GAL4-UAS that regulates the transcription of a nearby target reporter gene sequence. A major difference between the CIS and TRANS system is that in CIS activities of endogenous TFs are measured, whereas the TRANS assay evaluates changes in activities of exogenous, chimeric NR-Gal4 proteins. […] At the end of 24 hour incubation, total RNA was isolated using TriZol reagent (Invitrogen). The isolated RNA is then reverse-transcribed using oligo(dT) primer and Mo-MLV reverse transcriptase (Invitrogen) with DNAse I (Ambion) treatment for 30 min. The one-tenth of the produced cDNA was amplified by PCR using Taq DNA polymerase (Invitrogen) and two reporter sequence-specific primers. […] The fragments were purified using Qiaquick PCR columns (Qiagen), analyzed on an ABI 3130xL genetic analyzer (Applied Biosystems) with peak positions identified by using a set of X-rhodamine (ROX)-labeled MapMarker1000 molecular weight standards (BioVentures). […]
# Chain of Peroxisome proliferator-activated receptor gamma (Homo sapiens) (P37231 whole entry, looked up): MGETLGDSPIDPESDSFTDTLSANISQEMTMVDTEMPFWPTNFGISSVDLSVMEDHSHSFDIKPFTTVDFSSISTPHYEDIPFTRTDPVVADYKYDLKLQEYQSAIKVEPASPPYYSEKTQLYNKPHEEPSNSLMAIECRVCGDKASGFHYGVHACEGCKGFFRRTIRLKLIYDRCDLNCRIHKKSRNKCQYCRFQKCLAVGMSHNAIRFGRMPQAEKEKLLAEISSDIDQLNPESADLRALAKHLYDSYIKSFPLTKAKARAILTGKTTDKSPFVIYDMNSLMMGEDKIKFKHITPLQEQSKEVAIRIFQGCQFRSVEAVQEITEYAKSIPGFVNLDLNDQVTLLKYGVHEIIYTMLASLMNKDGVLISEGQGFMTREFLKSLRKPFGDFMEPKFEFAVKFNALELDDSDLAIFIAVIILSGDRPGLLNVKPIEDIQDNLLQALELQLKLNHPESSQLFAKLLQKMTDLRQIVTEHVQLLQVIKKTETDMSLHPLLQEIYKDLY
row,Compound,AC50
1,CCCCOCN(C(=O)CCl)c1c(CC)cccc1CC,1.53 µM (active)
2,O=P(Oc1ccccc1)(Oc1ccccc1)Oc1ccccc1,5.76 µM (active)
3,[Cl][Sn]([c]1ccccc1)([c]1ccccc1)[c]1ccccc1,0.0461 µM (active)
4,O=S(=O)(O)C(F)(F)C(F)(F)C(F)(F)C(F)(F)C(F)(F)C(F)(F)F,42.7 µM (active)
